Experimental data from PubChem BioAssay (NCATS).
Records with an inconclusive call do not appear. The source made the active and inactive calls. Unless noted, calls follow the shape of the dose curve; as a rule, active = well fitted curve in the direction sought with a large enough effect; inconclusive = small, poorly fitted or top-dose-only effect, or another doubt; inactive = no such curve, though single readings can be large; an effect the other way counts as inactive or inconclusive.

Key:
[1] = molecular target: Cytochrome P450 1A2 (Homo sapiens) (UniProt P05177); experiment: p450-cyp1a2 (AID 410; calls by dose curve; also: potency is read from the fitted curve at half-maximal effect;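 as to activity change, negative = inhibition: -100% = full effect of reference inhibitor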)
Outline: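 Human CYP1A2 (20nM) demethylated Luciferin-ME at its Km (100uM) in 100mM KPO4. After 10 min compound preincubation, NADPH regeneration ran the reaction 60 min at room temperature. Luciferin was read by luminescence, normalized to 57 uM furafylline.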

[2] = NFAT Signaling Pathway (AID 444; active = well fitted curve in either direction with a large enough effect, not every such curve was filed as active;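 also: carbachol stimulus at about its EC50 of 1 µM final; % is scaled to controls: 0 for no effect and ±100 for the full control effect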); details: Jurkat NFAT-bla M1, carbachol, beta-lactamase ratio, 5 h; at 17.2 µM (top of the series) unless noted
Outline: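 Jurkat cells with NFAT-driven β-lactamase reporter and co-expressed M1 receptor, stimulated with carbachol (final 1 uM, ~EC50), compound titration, 5 h at 37 °C. CCF4 loaded 1 h at RT; 460/530 nm ratio gave %activity and AC50.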

[3] = Stat Signaling Pathway (AID 446; active = well fitted curve in either direction with a large enough effect, not every such curve was filed as active;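 also: ME-180 cervical cancer cells given 40 pM IL-6 alongside compound; SIE-controlled beta-lactamase reporter measured as 460/530 nm FRET emission ratio; % is scaled to controls: 0 for no effect and ±100 for the full control effect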); details: ME-180 SIE beta-lactamase reporter, IL-6 stimulated, 5 h; at 17.2 µM (top of the series) unless noted
Outline: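 IL-6/STAT signaling read in ME-180 cells via an SIE beta-lactamase reporter. Stimulus was 40 pM IL-6 (its AC50) for 5 hrs, so both activation and inhibition register.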

[4] = molecular target: Glucocorticoid receptor (Homo sapiens) (UniProt P04150); experiment: GR-GFP Redistribution (AID 450;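 active = compounds whose dose series gives a full or clear partial fitted curve of increased nuclear translocation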; also: potency is read from the fitted curve at half-maximal effect)
[5] = molecular target: Glucocorticoid receptor (Homo sapiens) (UniProt P04150); experiment: GR-EFC Redistribution (AID 451; calls by dose curve; also: potency is read from the fitted curve at half-maximal effect); details: CHO-K1 GR-EFC translocation, beta-gal luminescence, 2 h
Outline: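 CHO-K1 cells expressing nuclear EA and GR-ED fragments of b-gal; compounds titrated up to 46 uM final, 2 h at 37 C. GR nuclear translocation read as complemented b-gal luminescence after 1 h RT detection.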

[6] = molecular target: Mitogen-activated protein kinase 10 (Mus musculus) (UniProt Q61831); experiment: JNK3 AlphaScreen Assay (AID 530; active = well fitted curve in either direction with a large enough effect, not every such curve was filed as active;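 also: kinase came from lysate of stimulated human HepG2 cells; signal reports phosphorylation of biotinylated GST-cJun 1-79 at Ser73 with 10 µM ATP; % is scaled to controls: 0 for no effect and ±100 for the full control effect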)
Outline: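 qHTS format: compounds tested as titrations against IL-1beta/TNF-alpha-activated HepG2 lysate JNK3 with biotin-GST-cJun substrate and 10 uM ATP at room temperature. Loss of anti-phospho-cJun AlphaScreen signal indicates inhibition.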

[7] = molecular target: Cytochrome P450 3A4 (Homo sapiens) (UniProt P08684); experiment: qHTS Assay for Inhibitors and Substrates of Cytochrome P450 3A4 (AID 884); also: potency is read from the fitted curve at half-maximal effect; nearly all actives have a fitted effect of over 50% in size
Outline: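 20 nM human CYP3A4 with 25 uM Luciferin-PPXE (at KM) in 200 mM KPO4, preincubated 10 min with compound; NADPH regeneration started a 60 min RT reaction. Luciferin detected by luminescence, normalized to 57 uM ketoconazole as full inhibition.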

[8] = molecular target: Cytochrome P450 3A4 (Homo sapiens) (UniProt P08684); experiment: qHTS Assay for Activators of Cytochrome P450 3A4 (AID 885); also: nearly all actives have a fitted effect of over 65% in size
Outline: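 Quantitative HTS format: compounds preincubated with 20nM human CYP3A4 and Luciferin-PPXE substrate at KM, reaction started by NADPH regeneration, stopped after 60 min, luciferase luminescence read 20 min later.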

[9] = molecular target: Cytochrome P450 2C19 (Homo sapiens) (UniProt P33261); experiment: qHTS Assay for Inhibitors and Substrates of Cytochrome P450 2C19 (AID 899); also: potency is read from the fitted curve at half-maximal effect; nearly all actives have a fitted effect of over 60% in size
Outline: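 Luminescent read-out of luciferin formed from Luciferin-H EGE (10uM, equal to KM). Enzyme 5nM in 50mM KPO4; compound added, 10 min at 37C, then NADPH regenerating system for 60 min at 37C. Full inhibition defined by 57uM ketoconazole.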

[10] = Confirmation and Secondary Assay for Modulators of Hemoglobin Beta Chain Splicing at IVS2 654 locus (AID 910);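 also: HeLa cells stably carrying EGFP split by mutant beta-globin IVS2-654 intron; % of control where 0% means no effect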
Outline: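 HeLa cells stably expressing EGFP interrupted by β-globin IVS2-654 intron, seeded overnight in Opti-MEM/2% FCS, then treated 2 days at 37 °C. Restored splicing read as total peak GFP intensity per well by laser scanning cytometry (488 nm excitation, 500–520 nm emission); 500 nM antisense PNA as control.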

[11] = Confirmation and Secondary Assay for Modulators of Hemoglobin Beta Chain Splicing at IVS2 705 locus (AID 930);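 also: HeLa cells stably expressing the EGFP-705 splicing reporter; GFP fluorescence per well restored by corrected splicing of the IVS2-705 intron in EGFP; % of control where 0% means no effect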
Outline: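 Read-out: total peak GFP fluorescence per well (488 nm excitation, 500-520 nm emission) by laser-scanning cytometry. Cells: HeLa EGFP-705 splicing reporter, 2 days compound exposure in Optimem/2% FCS.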

[12] = AP1 Signaling Pathway (AID 357; active = well fitted curve in either direction with a large enough effect, not every such curve was filed as active;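 also: ME-180 reporter cells stimulated with EGF at its EC50 level; % is scaled to controls: 0 for no effect and ±100 for the full control effect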); details: ME-180 AP-1-bla reporter, EGF-induced, beta-lactamase ratio, 5 h; at 17.2 µM (top of the series) unless noted
Outline: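 AP-1-bla ME-180 cells, Opti-MEM + 0.5% dialyzed FBS, plated overnight 37 °C. Cpd titration + EC50 EGF, 5 h 37 °C. CCF4 2.5 h RT; ex 405, em 460/530 ratio → %activity, AC50.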

[13] = molecular target: 3',5'-cyclic-AMP phosphodiesterase 4B (Homo sapiens) (UniProt Q07343); experiment: qHTS Assay for Inhibitors of PDE-IV (AID 607; active = well fitted activation curve with a large enough effect in the main read-out, with a control signal flat, not every such curve was filed as active; also: % of control where 0% means no effect)
Outline: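 Live HEK293 cells with a modified cyclic nucleotide-gated (CNG) channel report intracellular cAMP via membrane-potential dye fluorescence (ex 535/em 590 nm). Endogenous PDE-IV was targeted. Compounds were tested at up to 22.9 uM final; RO 20-1724 100 uM served as control.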

[14] = molecular target: Guanine nucleotide-binding protein G(i) subunit alpha-1 (Homo sapiens) (UniProt P63096); experiment: qHTS Assay for Inhibitors of RGS12 GoLoco Motif Activity (Green Fluorophore) (AID 879);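 also: 0% = labeled peptide with Gαi1 and full inhibition = labeled peptide alone without protein; negative values mean loss of peptide binding seen as reduced polarization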
Outline: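 Fluorescence polarization assay: 50 nM Gαi1 with 10 nM FITC-labeled RGS12 GoLoco peptide in 10 mM Tris pH 7.5, 150 mM NaCl, 0.1 mM GDP, 0.05% NP40, 10 min at room temperature with compound.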

[15] = molecular target: Cytochrome P450 2D6 (Homo sapiens) (UniProt P10635); experiment: qHTS Assay for Inhibitors and Substrates of Cytochrome P450 2D6 (AID 891);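 also: luciferin methyl ether substrate demethylated by CYP2D6 with NADPH regeneration; % is scaled to controls: 0 for no effect and ±100 for the full control effect; nearly all actives have a fitted effect of over 60% in size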
Outline: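 Human CYP2D6 (5 nM) with 30 uM Luciferin-ME EGE (at Km) in 100 mM KPO4, compound preincubated 10 min, then NADPH regeneration system for 60 min at room temperature. Luciferin read by luminescence; normalized to 1.43 uM quinidine.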

[16] = qHTS Assay for Identification of Small Molecule Antagonists for NFkB Signaling Pathway (AID 895; active = well fitted inhibition curve with a large enough effect in the signal ratio, with a control signal flat, not every such curve was filed as active; the % refers to the signal ratio; also: % is scaled to controls: 0 for no effect and ±100 for the full control effect)
Outline: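 ME-180 NFkB-bla cells (beta-lactamase under NFkB response element), plated overnight, treated with compound then 10 pM TNF alpha (about EC50) for 5 hrs at 37 C. LiveBLAzer FRET read at 460/530 nm emission, 405 nm excitation.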

[17] = molecular target: Pyruvate kinase (Leishmania mexicana) (UniProt Q27686); experiment: qHTS Validation Assay for Inhibitors of Leishmania Mexicana Pyruvate Kinase (AID 945);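 also: 0% = DMSO only neutral control wells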
Outline: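 Luminescent ATP detection (PKLight) after a 1 h room-temperature reaction of 0.2 nM LmPYK E451W mutant with 0.5 mM PEP and 0.1 mM ADP at pH 7.2. Activity is normalized to DMSO-only control wells.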

[18] = molecular target: Pyruvate kinase PKM (Homo sapiens) (UniProt P14618); experiment: qHTS Assay for Activators of Human Muscle Pyruvate Kinase (AID 954; active = well fitted curve in the direction sought with a large enough effect, not every such curve was filed as active;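 also: 0% = uninhibited enzyme and -100% = no enzyme or full thiadiazolimine inhibition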)
Outline: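 Enzyme was run at intermediate activity so both inhibitors and activators could be detected. ATP formed from ADP and PEP by 0.1 nM human PKM2 during a 1 h room-temperature incubation was quantified by coupled luciferase luminescence.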

[19] = molecular target: Alpha-galactosidase A (Homo sapiens) (UniProt P06280); experiment: Counterscreen for Glucocerebrosidase Inhibitors: qHTS Assay for Human alpha-Galactosidase at pH 4.5 (AID 992); also: 0% is about no effect
Outline: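 Read-out is 4-methylumbelliferone fluorescence (365 nm excitation, 440 nm emission) after a pH 10 NaOH/glycine stop. Reactions held 2 nM enzyme and 80 uM substrate at pH 4.5 for 20 min at room temperature.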

[20] = molecular target: alpha-glucosidase (Oryza sativa, rice) (UniProt Q653V4); experiment: Counterscreen for Glucocerebrosidase Inhibitors: qHTS Assay for Rice alpha-Glucosidase at pH 5.0 (AID 997);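 also: 0% = full activity with enzyme and -100% = basal without enzyme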
Outline: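 Rice alpha-glucosidase (4 nM final) with 400 uM 4-methylumbelliferyl-alpha-D-glucopyranoside in citrate buffer pH 5.0, 20 min at room temperature, stopped at pH 10; fluorescence 365/440 nm, compounds 0.7 nM–77 uM, AC50 from Hill fits.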

Sequence of Cytochrome P450 3A4 (Homo sapiens) (P08684 whole entry, looked up): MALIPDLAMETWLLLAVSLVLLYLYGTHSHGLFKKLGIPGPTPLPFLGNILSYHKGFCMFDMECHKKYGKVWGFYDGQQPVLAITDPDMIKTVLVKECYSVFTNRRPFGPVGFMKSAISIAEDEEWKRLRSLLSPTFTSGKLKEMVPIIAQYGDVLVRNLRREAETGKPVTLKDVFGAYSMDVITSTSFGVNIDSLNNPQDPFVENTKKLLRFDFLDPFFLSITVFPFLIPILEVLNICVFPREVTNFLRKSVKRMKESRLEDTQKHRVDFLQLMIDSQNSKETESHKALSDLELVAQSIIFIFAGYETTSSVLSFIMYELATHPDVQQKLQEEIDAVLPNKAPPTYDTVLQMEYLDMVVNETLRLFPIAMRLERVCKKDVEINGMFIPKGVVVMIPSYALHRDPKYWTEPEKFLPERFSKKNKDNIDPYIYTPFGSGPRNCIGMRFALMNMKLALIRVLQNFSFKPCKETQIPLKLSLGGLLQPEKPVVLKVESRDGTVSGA
Sequence of Glucocorticoid receptor (Homo sapiens) (P04150 whole entry, looked up, the tested form may be a part): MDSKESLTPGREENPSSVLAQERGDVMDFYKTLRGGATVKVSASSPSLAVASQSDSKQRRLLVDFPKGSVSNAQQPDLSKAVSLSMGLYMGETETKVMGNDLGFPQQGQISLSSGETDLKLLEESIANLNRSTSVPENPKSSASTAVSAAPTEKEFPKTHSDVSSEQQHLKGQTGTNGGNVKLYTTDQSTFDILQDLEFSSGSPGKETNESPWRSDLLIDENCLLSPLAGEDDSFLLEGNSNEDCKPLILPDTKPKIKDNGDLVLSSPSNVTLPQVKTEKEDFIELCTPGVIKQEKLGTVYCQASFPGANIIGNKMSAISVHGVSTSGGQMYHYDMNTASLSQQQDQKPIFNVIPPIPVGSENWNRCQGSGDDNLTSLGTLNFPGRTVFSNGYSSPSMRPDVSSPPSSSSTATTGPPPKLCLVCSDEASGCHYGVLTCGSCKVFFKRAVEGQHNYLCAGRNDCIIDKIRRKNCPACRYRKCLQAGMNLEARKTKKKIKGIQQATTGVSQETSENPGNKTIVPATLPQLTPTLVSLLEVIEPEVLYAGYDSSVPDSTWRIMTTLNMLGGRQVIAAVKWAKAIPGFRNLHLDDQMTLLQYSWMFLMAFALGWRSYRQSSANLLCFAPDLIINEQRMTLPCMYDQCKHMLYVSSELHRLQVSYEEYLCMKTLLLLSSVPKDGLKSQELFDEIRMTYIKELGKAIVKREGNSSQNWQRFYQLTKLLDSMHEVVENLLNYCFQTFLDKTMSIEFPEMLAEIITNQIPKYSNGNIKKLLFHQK
Sequence of Cytochrome P450 1A2 (Homo sapiens) (P05177 whole entry, looked up): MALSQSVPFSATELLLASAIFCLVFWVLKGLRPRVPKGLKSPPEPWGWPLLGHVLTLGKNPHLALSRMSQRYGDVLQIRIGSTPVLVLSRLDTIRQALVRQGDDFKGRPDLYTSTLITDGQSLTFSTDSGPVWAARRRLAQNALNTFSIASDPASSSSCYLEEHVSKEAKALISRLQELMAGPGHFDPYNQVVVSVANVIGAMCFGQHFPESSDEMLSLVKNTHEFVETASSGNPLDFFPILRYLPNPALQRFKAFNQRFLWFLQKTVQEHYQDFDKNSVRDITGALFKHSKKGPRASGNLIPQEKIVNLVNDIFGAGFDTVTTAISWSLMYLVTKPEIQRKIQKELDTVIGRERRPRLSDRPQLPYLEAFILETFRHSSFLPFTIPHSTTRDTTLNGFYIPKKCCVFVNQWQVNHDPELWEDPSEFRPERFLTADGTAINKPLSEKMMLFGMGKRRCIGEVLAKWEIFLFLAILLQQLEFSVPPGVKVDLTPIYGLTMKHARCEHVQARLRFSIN
Sequence of Cytochrome P450 2C19 (Homo sapiens) (P33261 whole entry, looked up): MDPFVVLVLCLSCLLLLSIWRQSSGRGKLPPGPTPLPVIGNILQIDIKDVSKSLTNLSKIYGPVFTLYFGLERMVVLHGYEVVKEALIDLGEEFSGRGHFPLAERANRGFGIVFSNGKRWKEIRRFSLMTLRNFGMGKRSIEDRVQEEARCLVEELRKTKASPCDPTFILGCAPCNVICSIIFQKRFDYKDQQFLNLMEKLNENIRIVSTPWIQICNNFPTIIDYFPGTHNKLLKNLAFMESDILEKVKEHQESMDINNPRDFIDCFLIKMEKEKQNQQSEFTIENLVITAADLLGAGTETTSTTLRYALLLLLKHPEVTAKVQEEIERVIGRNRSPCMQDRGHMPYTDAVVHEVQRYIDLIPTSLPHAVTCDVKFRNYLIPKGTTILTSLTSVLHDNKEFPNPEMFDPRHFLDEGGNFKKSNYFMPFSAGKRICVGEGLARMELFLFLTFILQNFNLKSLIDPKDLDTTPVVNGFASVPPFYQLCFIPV
Sequence of Pyruvate kinase PKM (Homo sapiens) (P14618 whole entry, looked up): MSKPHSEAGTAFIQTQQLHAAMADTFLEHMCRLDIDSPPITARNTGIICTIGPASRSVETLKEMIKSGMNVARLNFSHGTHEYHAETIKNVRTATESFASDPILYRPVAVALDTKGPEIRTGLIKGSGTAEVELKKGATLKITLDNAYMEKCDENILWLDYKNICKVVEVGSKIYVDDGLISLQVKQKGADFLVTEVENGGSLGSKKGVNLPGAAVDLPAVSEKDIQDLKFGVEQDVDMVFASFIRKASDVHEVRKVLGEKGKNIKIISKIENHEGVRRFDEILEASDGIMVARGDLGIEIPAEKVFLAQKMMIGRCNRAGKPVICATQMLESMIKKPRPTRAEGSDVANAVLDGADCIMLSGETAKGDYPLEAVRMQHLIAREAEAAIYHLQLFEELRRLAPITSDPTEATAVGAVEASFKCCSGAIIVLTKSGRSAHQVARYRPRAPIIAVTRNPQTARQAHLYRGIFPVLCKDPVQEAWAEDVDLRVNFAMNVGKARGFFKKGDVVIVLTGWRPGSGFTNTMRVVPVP
Sequence of Guanine nucleotide-binding protein G(i) subunit alpha-1 (Homo sapiens) (P63096 whole entry, looked up): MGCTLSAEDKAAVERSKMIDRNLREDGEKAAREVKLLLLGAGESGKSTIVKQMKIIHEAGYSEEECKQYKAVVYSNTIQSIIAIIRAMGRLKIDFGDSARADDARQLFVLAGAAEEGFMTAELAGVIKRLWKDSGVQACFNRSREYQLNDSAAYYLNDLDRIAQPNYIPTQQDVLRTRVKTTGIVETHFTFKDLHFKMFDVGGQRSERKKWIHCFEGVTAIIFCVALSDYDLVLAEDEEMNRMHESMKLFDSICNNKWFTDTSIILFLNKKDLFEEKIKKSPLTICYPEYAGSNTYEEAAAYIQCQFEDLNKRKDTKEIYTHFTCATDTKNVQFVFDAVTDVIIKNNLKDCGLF
Sequence of Alpha-galactosidase A (Homo sapiens) (P06280 whole entry, looked up): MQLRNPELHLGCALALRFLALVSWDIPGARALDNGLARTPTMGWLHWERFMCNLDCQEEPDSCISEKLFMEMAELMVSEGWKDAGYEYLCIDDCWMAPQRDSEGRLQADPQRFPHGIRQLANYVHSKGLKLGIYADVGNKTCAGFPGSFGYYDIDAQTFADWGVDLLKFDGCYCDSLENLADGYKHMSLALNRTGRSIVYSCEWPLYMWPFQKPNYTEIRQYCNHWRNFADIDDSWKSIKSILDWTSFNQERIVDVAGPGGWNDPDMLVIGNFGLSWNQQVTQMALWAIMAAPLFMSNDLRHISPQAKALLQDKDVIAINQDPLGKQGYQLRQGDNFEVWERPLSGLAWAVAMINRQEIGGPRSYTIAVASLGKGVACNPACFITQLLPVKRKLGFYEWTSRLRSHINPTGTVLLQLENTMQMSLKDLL
Sequence of Cytochrome P450 2D6 (Homo sapiens) (P10635 whole entry, looked up): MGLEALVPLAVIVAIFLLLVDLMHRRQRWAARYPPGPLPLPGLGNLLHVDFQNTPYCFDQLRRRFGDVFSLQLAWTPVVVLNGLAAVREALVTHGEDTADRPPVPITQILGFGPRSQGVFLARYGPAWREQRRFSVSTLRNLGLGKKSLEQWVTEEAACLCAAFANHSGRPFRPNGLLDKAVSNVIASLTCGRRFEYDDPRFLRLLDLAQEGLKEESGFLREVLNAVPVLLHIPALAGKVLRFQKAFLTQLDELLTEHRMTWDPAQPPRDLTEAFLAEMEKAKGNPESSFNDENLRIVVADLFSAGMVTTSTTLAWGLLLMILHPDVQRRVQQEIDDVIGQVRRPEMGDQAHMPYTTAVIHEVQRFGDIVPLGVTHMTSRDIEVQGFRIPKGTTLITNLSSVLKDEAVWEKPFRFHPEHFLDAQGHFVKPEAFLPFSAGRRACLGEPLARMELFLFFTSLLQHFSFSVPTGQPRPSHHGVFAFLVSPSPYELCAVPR
Sequence of 3',5'-cyclic-AMP phosphodiesterase 4B (Homo sapiens) (Q07343 whole entry, looked up): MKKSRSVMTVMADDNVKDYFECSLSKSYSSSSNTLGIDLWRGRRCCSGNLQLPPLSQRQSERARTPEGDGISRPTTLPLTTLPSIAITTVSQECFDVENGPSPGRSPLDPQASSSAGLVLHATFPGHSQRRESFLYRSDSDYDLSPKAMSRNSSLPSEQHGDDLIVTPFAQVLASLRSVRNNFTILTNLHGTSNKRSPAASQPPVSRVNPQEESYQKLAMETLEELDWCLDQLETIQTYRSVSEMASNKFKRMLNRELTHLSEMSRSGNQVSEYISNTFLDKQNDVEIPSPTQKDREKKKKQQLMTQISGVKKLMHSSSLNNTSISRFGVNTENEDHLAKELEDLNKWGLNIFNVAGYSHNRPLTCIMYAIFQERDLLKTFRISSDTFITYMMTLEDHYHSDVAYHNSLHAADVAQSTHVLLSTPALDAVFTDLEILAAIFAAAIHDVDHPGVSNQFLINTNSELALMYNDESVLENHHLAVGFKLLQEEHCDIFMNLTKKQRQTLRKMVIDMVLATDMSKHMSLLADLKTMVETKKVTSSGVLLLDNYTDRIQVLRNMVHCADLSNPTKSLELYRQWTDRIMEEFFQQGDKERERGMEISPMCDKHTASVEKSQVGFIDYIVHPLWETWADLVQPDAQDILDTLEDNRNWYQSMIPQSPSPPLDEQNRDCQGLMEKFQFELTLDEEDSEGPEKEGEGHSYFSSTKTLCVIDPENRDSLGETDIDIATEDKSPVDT

FC(F)(F)c1ccccc1-c1nc(Nc2ccncc2)c2ccccc2n1
active: Potency [1] 10 µM | Potency [7] 0.631 µM | Potency [9] 2 µM
inactive: activity change, negative = inhibition [2] -8.21% [at 7.69 µM] | activity, negative = inhibition [3] -14.6% [at 7.69 µM] | Potency [4] > 46 µM | Potency [5] > 46 µM | Potency [6] | Potency [8] | Potency [10] | Potency [11]

CC(C)(C)c1cc(-c2ccco2)c(C#N)c(SCC#N)n1
inactive: activity change, negative = inhibition [12] 28.8% | Potency [4] > 20.6 µM

CC[C@]1(O)C[C@H]2CN(CCc3c([nH]c4ccccc34)[C@](C(=O)OC)(c3cc4c(cc3OC)N(C=O)[C@H]3[C@@](O)(C(=O)OC)[C@H](OC(C)=O)[C@@]5(CC)C=CCN6CC[C@]43[C@H]65)C2)C1
active: Potency [7] 3.98 µM
inactive: Potency [1] | activity change, negative = inhibition [2] -8.89% [at 38 µM] | activity, negative = inhibition [3] -14.3% [at 38 µM] | Potency [4] > 46 µM | Potency [5] > 46 µM | Potency [13] | outcome [14] | Potency [8] | Potency [15] | Potency [16] | Potency [17] | outcome [18] | outcome [19] | outcome [20]
